We go through 18 compounds from PubChem BioAssay (NCATS).

Results filed as inconclusive are left out. A call without a number means that no potency is given here. Active and inactive are the calls of the source. Calls come from the whole dose curve; as a rule, active = well fitted inhibition curve with a large enough effect; inconclusive = small, poorly fitted or top-dose-only effect; inactive = no such curve, though single readings can be large or run the other way.

Chain of Cytochrome P450 2D6 (Homo sapiens) (P10635 whole entry, looked up): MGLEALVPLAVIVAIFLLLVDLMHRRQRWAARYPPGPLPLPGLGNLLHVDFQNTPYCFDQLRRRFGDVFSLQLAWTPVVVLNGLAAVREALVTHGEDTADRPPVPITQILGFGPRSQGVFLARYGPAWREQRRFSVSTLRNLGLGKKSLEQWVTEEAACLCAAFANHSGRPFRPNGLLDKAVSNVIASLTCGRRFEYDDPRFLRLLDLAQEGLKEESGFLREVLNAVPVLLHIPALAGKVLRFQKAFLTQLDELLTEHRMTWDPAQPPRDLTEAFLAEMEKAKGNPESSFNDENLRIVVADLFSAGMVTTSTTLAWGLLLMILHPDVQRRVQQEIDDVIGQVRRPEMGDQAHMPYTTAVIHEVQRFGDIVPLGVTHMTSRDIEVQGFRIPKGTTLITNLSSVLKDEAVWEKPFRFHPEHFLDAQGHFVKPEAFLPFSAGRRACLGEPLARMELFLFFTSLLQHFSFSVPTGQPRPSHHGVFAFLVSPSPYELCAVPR

The target in the assay is Cytochrome P450 2D6 (Homo sapiens) (UniProt P10635). Put plainly: qHTS Assay for Inhibitors and Substrates of Cytochrome P450 2D6 (AID 891).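 Note: luciferin methyl ether substrate demethylated by CYP2D6 with NADPH regeneration; nearly all actives have a fitted effect of over 60% in size.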 The following applies: recombinant CYP2D6, luciferin-ME EGE luminescence; series mostly up to 11.4 µM. A digest of the protocol:
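Luminescent read-out of luciferin formed by 5 nM human CYP2D6 demethylating 30 uM Luciferin-ME EGE (Km level) over 60 min at room temperature after NADPH regeneration addition. Data normalized to full inhibition by 1.43 uM quinidine.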
(In qHTS, concentration-response curves come from the screen itself.)
Regarding `COc1ccccc1/C=C/C1=CC2(C)CC1(C)C(c1ccccc1OC)CC2=O` (stereo not drawn), the Potency result is “inactive”.

As to `COC(=O)C1=C(C)N(Cc2ccccc2)C2=C3C(=O)N(c4ccccc4)C(=O)C3[C@@](O)(C(=O)OC)C(=O)N2C1c1ccccc1` (stereo partly drawn), the Potency result is “inactive”. For `COc1ccc(C#CC2C=CC(OC(C)=O)C(COC(C)=O)O2)cc1` (stereo not drawn) the value was “inactive”; for `CCCCCCC1=Cc2cc(OC)c(OC)cc2C(CC(=O)/C=C/OC)O1` (stereo not drawn), “inactive”. For `CCC(=O)CC(NC(=O)OC)c1ccccc1` (stereo not drawn) the value was “inactive”; for `COC(=O)C1=C(C)N(Cc2ccccc2)c2c(C(=O)OC)c(C(=O)OC)c(C(=O)OC)c(=O)n2C1c1ccccc1` (stereo not drawn), “inactive”. For `CCCCCCC1=Cc2cc(OC)c(OC)cc2C(C(C(C)=O)C(=O)OC)O1` (stereo not drawn) the value was “inactive”; for `OCC1OC(C#Cc2ccccc2)C=CC1O` (stereo not drawn), “inactive”; for `O=C(/C=N/O)NCCCCNC(=O)/C=N/O`, “inactive”. For `C=CCOC(=O)C(C(=O)CC)C(NC(=O)OC)c1ccc(F)cc1` (stereo not drawn), the Potency result is “inactive”. For `CC1CCC(C(=O)O)NC1c1cccc(N2CCOCC2)c1` (stereo not drawn) the value was “inactive”.

Regarding `C=C(C)C(O)/C=C/CCCCCCC` (stereo not drawn), the Potency entry was “inactive”. For `C=CCOC(=O)C(C(C)=O)C(NC(=O)OC)c1ccc2ccccc2c1` (stereo not drawn) the value was “inactive”; for `CCC(=O)CC(NC(=O)OC)c1ccc(F)cc1` (stereo not drawn), “inactive”; for `COC1(C#CC2C=CC(OC(C)=O)C(COC(C)=O)O2)CCCCC1` (stereo not drawn), “inactive”.

As for `C=CCC1(C)OC=Cc2nc3cc(Cl)c(Cl)cc3nc21` (stereo not drawn), the Potency result was “inactive”. For `CCN1C(C)=C(C(=O)OC)C(c2ccccc2)N2C(=O)[C@](O)(C(=O)OC)C(c3ccccc3)C(C(C)=O)=C12` (stereo partly drawn) the value was “inactive”. For `O=C1C=C[C@@H](O)[C@@H]2[C@H]3C(=O)N(c4ccc(F)cc4F)C(=O)[C@@H]3CC[C@@H]12` the value was “inactive”.
